Reference: PubChem BioAssay AID2018 (Sanford-Burnham Center for Chemical Genomics, 2009)
Screen size: about 1,200 compounds; about 600 (50%) were called active. Rule as the data show it: active = inhibition above about 42%; inactive = the rest. The set was probably picked from earlier hits. This is one part of the list. Potency and affinity values are given separately.

The molecules below were run against SUMO-conjugating enzyme UBC9 (Homo sapiens) (UniProt P63279) (assay: blockers of UBC9-mediated SUMO conjugation – biochemical, AlphaScreen, SUMOylation inhibitor project, confirmation (AID 2018)). Details: AlphaScreen in vitro SUMOylation assay; at 35 µM; hits give high values.
Sequence of SUMO-conjugating enzyme UBC9 (Homo sapiens) (P63279 whole entry, looked up): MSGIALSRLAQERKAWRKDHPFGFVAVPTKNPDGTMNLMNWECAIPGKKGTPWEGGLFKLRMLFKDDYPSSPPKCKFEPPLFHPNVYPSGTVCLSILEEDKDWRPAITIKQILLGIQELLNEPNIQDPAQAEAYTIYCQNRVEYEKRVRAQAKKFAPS
In the case of `O=C(O)/C=C/c1cn(-c2ccccc2)nc1-c1cc2ccccc2o1`, the inhibition is reported as 10.4% (inactive).
For `Cc1nc2ccc(-c3nc4cc(N)ccc4o3)cc2[nH]1`, the inhibition was -11.6% (inactive).
In the case of `COc1ccc(OC)c(-n2c(-c3cc(-c4ccco4)[nH]n3)n[nH]c2=S)c1`, the inhibition is reported as 48.4% (active).
In the case of `O=C1C=C(O)c2cccc(O)c2C1=O`, the inhibition is reported as 39.2% (inactive).
For `O=C(O)c1cc(Cl)c(Cl)cc1C(=O)Nc1cccc2ncccc12`, the inhibition was 9.9% (inactive).
`COc1cccc(NC(=S)Nc2cccc3ccccc23)c1` was tested, and the inhibition was 30.7% (inactive).
For `CN(C)c1cc(N/N=C/c2ccccc2C(F)(F)F)nc(N(C)C)n1`, the inhibition was 72.9% (active).
With `CNCc1ccccc1Sc1ccc(O)c(O)c1` the inhibition was -26.2% (inactive).
For `COc1cccc(CNc2cccc3cccnc23)c1O`, the inhibition was 43.5% (active).
With `COC(=O)C1C(O)=C(C(C)=Nc2cccc3ccccc23)C(=O)CC1(C)C` (centres undefined) the inhibition was -0.8% (inactive).
`Cc1ccc(O)c(CNc2cccc3cccnc23)c1` was tested, and the inhibition was 49.6% (active).
For `Cn1c2ccc(Cl)cc2c2nc3ccccc3nc21`, the inhibition was 4.7% (inactive).
In the case of `COc1ccc(/C=C/c2cc(C(=O)O)c3ccccc3n2)cc1`, the inhibition is reported as 21.4% (inactive).
For `Oc1ccc(C2Nc3cccc4cccc(c34)N2)c(O)c1`, the inhibition was 86.1% (active).
In the case of `N#CC(c1nc2ccccc2nc1N1CCCC1)S(=O)(=O)c1ccccc1` (centres undefined), the inhibition is reported as 66.7% (active).
For `N#Cc1ccc(-c2csc(NC(=O)/C=C/c3cccs3)n2)cc1`, the inhibition was 3.9% (inactive).
In the case of `O=C(O)/C=C/C(=O)Nc1ccc2c(c1)NC(=O)CO2`, the inhibition is reported as 13.1% (inactive).
For `Cc1ccc(S(=O)(=O)C(C#N)c2nc3ccccc3nc2N2CCCC2)cc1C` (centres undefined), the inhibition was 45.8% (active).
With `O=C(NC(=S)Nc1cccc2c(O)cccc12)c1cccc(Br)c1` the inhibition was 52.7% (active).
In the case of `Nc1c(C(=O)Nc2ccccc2)sc2nc(-c3ccco3)ccc12`, the inhibition is reported as -10.2% (inactive).
For `O=[N+]([O-])c1ccc(O)c(C=Nc2cccc3ncccc23)c1`, the inhibition was 19.8% (inactive).
With `C=CCOC(=O)C(C#N)c1nc2ccccc2nc1N1CCN(Cc2ccccc2)CC1` (centres undefined) the inhibition was 22.9% (inactive).
For `COc1ccccc1CCNC(=O)CSc1ccc(-c2ccco2)nn1`, the inhibition was 19% (inactive).
In the case of `O=[N+]([O-])c1ccc(C=Nc2ccc(Cl)c([N+](=O)[O-])c2)s1`, the inhibition is reported as 98.4% (active).
For `CNS(=O)(=O)c1ccc2nc(NC(=O)/C=C/c3ccco3)sc2c1`, the inhibition was 16.2% (inactive).
For `COC(=O)c1ccccc1NC1=C/C(=N\S(=O)(=O)c2cccs2)c2ccccc2C1=O`, the inhibition was 102% (active).
`N#Cc1cnn2c(-c3ccccc3)ccnc12` was tested, and the inhibition was 3.3% (inactive).
`Cc1ccc(F)c(NC(=S)Nc2cccc3ccccc23)c1` was tested, and the inhibition was 10.1% (inactive).
In the case of `O=C1C2C3C=CC(C4CC34)C2C(=O)N1CCc1ccccc1` (centres undefined), the inhibition is reported as -31.9% (inactive).
With `COc1ccc(S(=O)(=O)C(C#N)c2nc3ccccc3nc2N2CCC(C)CC2)cc1` (centres undefined) the inhibition was 15.7% (inactive).
In the case of `Cc1cc(N2C(=O)c3ccc(C(=O)Nc4ccc(O)cc4C(=O)O)cc3C2=O)no1`, the inhibition is reported as 39.8% (inactive).
For `Cc1cc(-c2csc(NC(=O)c3ccc(=O)[nH]c3)n2)c(C)n1Cc1ccccc1`, the inhibition was 29.1% (inactive).
For `O=C(N/N=C/c1ccc(O)cc1O)C(=O)N/N=C/c1ccc(O)cc1O`, the inhibition was 101% (active).
`CC1=NN(c2ccccc2)C(=O)/C1=C\c1cn(CCC#N)nc1-c1ccc(Cl)cc1` was tested, and the inhibition was 60.8% (active).
In the case of `COc1ccc(/C=C2/C(=O)N(c3ccccc3)N=C2C)cc1OC`, the inhibition is reported as 38.1% (inactive).
`O=c1c2cc(N3CCOCC3)ccc2[nH]c(=S)n1CC1CCCO1` (centres undefined) was tested, and the inhibition was -2.6% (inactive).
In the case of `Nc1nc(-c2ccco2)c(-c2ccco2)s1`, the inhibition is reported as 55.9% (active).
For `CC1CCN(C2=C(NS(=O)(=O)c3ccc(Br)cc3)C(=O)c3ccccc3C2=O)CC1`, the inhibition was 94% (active).
With `Cc1cc(=O)n2[nH]c(N)c(N=Nc3ccccc3F)c2n1` the inhibition was 12.9% (inactive).
In the case of `N#Cc1ccsc1NC(=O)CN1CCN(c2ccc(O)cc2)CC1`, the inhibition is reported as 5.7% (inactive).
In the case of `O=C1/C(=C\c2ccco2)SC(=S)N1C1CCS(=O)(=O)C1` (centres undefined), the inhibition is reported as 39.6% (inactive).
For `Cn1c(-c2ccc(C=O)s2)nc2ccccc21`, the inhibition was 14.4% (inactive).
For `Cc1sc2nc3ccc(NCc4ccco4)nn3c(=O)c2c1C`, the inhibition was 0.9% (inactive).
In the case of `CN(C)c1ccc(NC(=O)CSc2nnc(-c3ccco3)c(-c3ccco3)n2)cc1`, the inhibition is reported as 46.4% (active).
`Cc1ccc(-c2cc(C(=O)N/N=C/c3ccc([N+](=O)[O-])o3)c3ccccc3n2)o1` was tested, and the inhibition was 30.3% (inactive).
`N#C/C(=C/c1ccc(-c2ccccc2)o1)c1nc(-c2cccs2)cs1` was tested, and the inhibition was -4.5% (inactive).
In the case of `COc1cc2cc(NC(C)=O)cc(NCc3ccccc3)c2cc1OC`, the inhibition is reported as 50.6% (active).
For `COc1cc(OC)c(C2Nc3cccc4cccc(c34)N2)c(OC)c1`, the inhibition was 91.3% (active).
With `Cc1ccc2cc(C(c3nnnn3C(C)(C)C)N3CCCCCC3)c(=O)[nH]c2c1` (centres undefined) the inhibition was 0.1% (inactive).
With `O=C(CSc1nnc(-c2ccco2)c(-c2ccco2)n1)c1ccccc1` the inhibition was 76.2% (active).
With `Cc1cc(=O)n2[nH]c(N)c(N=Nc3ccccc3)c2n1` the inhibition was 23.6% (inactive).
With `CC1=NN(c2ccccc2)C(=O)/C1=C/c1ccc(Cl)cc1` the inhibition was 58.2% (active).
In the case of `CN(c1ccccc1)c1cc(=O)[nH]c(=O)[nH]1`, the inhibition is reported as 11.4% (inactive).
`Cc1cccn2c(=O)c3cc(S(=O)(=O)c4ccc(F)cc4)c(=N)n(Cc4ccco4)c3nc12` was tested, and the inhibition was 7.6% (inactive).
In the case of `CN(C)c1cccc2c(S(=O)(=O)N3CCCC3)cccc12`, the inhibition is reported as -26.8% (inactive).
`COc1ccccc1C(=O)Nc1sc2c(c1C(=O)NCc1ccco1)CCCC2` was tested, and the inhibition was 35.7% (inactive).
`CCN(CC(=O)c1c(N)n(C)c(=O)n(C)c1=O)c1cccc2ccccc12` was tested, and the inhibition was -12.9% (inactive).
For `CCOC(=O)N1CCN(C(=O)c2cccn3c(=O)c4cc(Br)ccc4nc23)CC1`, the inhibition was 4.2% (inactive).
For `Cc1ccc(C)c(S(=O)(=O)C(C#N)c2nc3ccccc3nc2N2CCCC2)c1` (centres undefined), the inhibition was 44.3% (active).
`COCCNC(=S)Nc1ccc2nsnc2c1` was tested, and the inhibition was 6.6% (inactive).
For `CC(C)N1C(=O)CC(Nc2cccc3cccc(N)c23)C1=O` (centres undefined), the inhibition was 0.8% (inactive).
`N#Cc1c2ccc(OCC(N)=O)cc2n2ccccc12` was tested, and the inhibition was 56.5% (active).
`Cc1ccoc1C(=O)NCCCNC(=O)c1occc1C` was tested, and the inhibition was 56.7% (active).
`O=C(O)CCC(=O)Nc1ccccc1C(=O)Nc1ccccc1` was tested, and the inhibition was -5.9% (inactive).
For `O=C1N=c2ccccc2=C1c1sc(Nc2ccc(O)cc2)nc1O`, the inhibition was 93.5% (active).
`COc1ccc(CN2C(=O)Cc3c2nc(N)c2c(N)nc(N4CCOCC4)c(C#N)c32)cc1` was tested, and the inhibition was 11% (inactive).
In the case of `CN(C)/C=N/c1nc2nccc(-c3cccc(Cl)c3)n2n1`, the inhibition is reported as -11.7% (inactive).
For `C=CCc1cccc(/C=N/NC(=O)CNc2cccc3ccccc23)c1O`, the inhibition was 25.1% (inactive).
For `O=C(O)/C=C\c1cn(-c2ccccc2)nc1-c1cc2ccccc2o1`, the inhibition was 27.9% (inactive).
In the case of `Cc1cc(C)c(C(N)=O)c(Nc2cccc3ccccc23)n1`, the inhibition is reported as 24.4% (inactive).
In the case of `COc1ccc2c(c1)Cc1sc(NC(=O)c3ccco3)nc1-2`, the inhibition is reported as 40.3% (inactive).
In the case of `COc1ccc(N(C)C(=O)Nc2ccc3nsnc3c2)cc1`, the inhibition is reported as 7.7% (inactive).
For `CC(C)Cn1c(N)c(C(=O)NCc2cccs2)c2nc3ccccc3nc21`, the inhibition was -100% (inactive).
For `CCN(CC)C(=O)COc1ccc2oc(-c3ccco3)cc(=O)c2c1`, the inhibition was -1.1% (inactive).
With `O=c1oc2ccccc2c(Nc2cccc3cccnc23)c1[N+](=O)[O-]` the inhibition was 7.5% (inactive).
With `COc1ccc2c(c1)Cc1sc(NC(=O)c3ccccc3)nc1-2` the inhibition was 34.5% (inactive).
With `Cc1oc2c(c(C)cc3oc(=O)c(CC(=O)NCC(=O)NCC(=O)O)c(C)c32)c1C` the inhibition was -1.1% (inactive).
For `Cc1cc(NC(=O)CSc2nnc(Nc3ccccc3C)s2)no1`, the inhibition was 25.7% (inactive).
In the case of `CC1=NN(c2ccc(C)cc2C)C(=O)C1C(c1cccc(O)c1)C1C(=O)N(c2ccc(C)cc2C)N=C1C` (centres undefined), the inhibition is reported as 81.1% (active).
In the case of `CCc1ccc(S(=O)(=O)Nc2ccc(O)c3ccccc23)cc1`, the inhibition is reported as 38.3% (inactive).
With `CCc1nc2sc(C(C)=O)c(N)c2c2c1CCCC2` the inhibition was -13% (inactive).
In the case of `O=C(Cc1cccc2ccccc12)NN1C(=O)/C(=C\c2cccnc2)SC1=S`, the inhibition is reported as 29.3% (inactive).
With `O=C(CNc1cccc2ccccc12)N/N=C/c1ccccn1` the inhibition was -1.7% (inactive).
In the case of `Nc1ccc(Br)c2cccnc12`, the inhibition is reported as 49% (active).
With `Cc1c(CC(=O)O)c(=O)oc2c(C)c(OCc3ccccc3Br)ccc12` the inhibition was 85.8% (active).
In the case of `Cc1[nH][nH]c(=O)c1C(c1c(C)[nH][nH]c1=O)c1cn(Cc2cccc3ccccc23)c2ccccc12`, the inhibition is reported as 32.5% (inactive).
In the case of `C[C@@H]1CN=C2N(CCNC(=O)CCC3CCCCC3)[C@H](Cc3ccc(O)cc3)CN21`, the inhibition is reported as 6% (inactive).
`CC(C)NC(=S)Nc1cccc2cnccc12` was tested, and the inhibition was -0.7% (inactive).
`O=C1C=C(O)c2c(O)cccc2C1=O` was tested, and the inhibition was 43.1% (active).
For `Cn1c(=O)c2cc(NCc3ccccc3)nnc2n(C)c1=O`, the inhibition was 12.8% (inactive).
For `CC(Nc1cccc2ccccc12)C(=O)N/N=C/c1ccccn1` (centres undefined), the inhibition was -4.4% (inactive).
For `Oc1ccc2ccccc2c1C=NCc1ccccc1`, the inhibition was 38.6% (inactive).
In the case of `Cc1cc(-c2csc(NC(=O)c3ccc(C#N)cc3)n2)c(C)n1Cc1ccco1`, the inhibition is reported as 21.4% (inactive).
`O=C(O)/C=C/C(=O)Nc1ccc(O)cc1` was tested, and the inhibition was 15.1% (inactive).
For `O=[N+]([O-])c1c(NCCCO)cc(Sc2ccc(Cl)cc2)c2nonc12`, the inhibition was 42.6% (active).
In the case of `Cc1oc2c(c(C)cc3oc(=O)c(CC(=O)N[C@@H](C)C(=O)O)c(C)c32)c1C`, the inhibition is reported as -7% (inactive).
For `CCOc1ccc(C(Nc2cccnc2)c2cc(Cl)c3cccnc3c2O)cc1` (centres undefined), the inhibition was -212% (inactive).
With `COCCCn1c(C(=O)N2CCOCC2)cc2c(=O)n3ccccc3nc21` the inhibition was 2.8% (inactive).
`Cc1ccc(-n2cccn2)c([C@@H]2C[C@H]3CN(C)C(=O)[C@]34CCCN24)c1` was tested, and the inhibition was 8.1% (inactive).
